The list is not random: actives were taken first. Their share in the collection is about 11%.
3T3 cytotox: NIH 3T3 cell cytotoxicity; NIH 3T3 viability, CellTiter-Glo ATP luminescence, 48-72 h; Potency, µM (doses to about 96.7 µM), actives largely listed as inhibitors; 94,000 tested, 4.3% active; AID 1345082; also: nearly all actives have a fitted effect of over 55% in size
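Mouse fibroblast NIH 3T3 cells, 400 per well, received compound via pintool and were incubated for 48 or 72 hr prior to CellTiter-Glo ATP luminescence measurement.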
hNpr1 antagonist: antagonists of human natriuretic peptide receptor Npr1; P16066; HEK293 hNpr1 GloSensor cGMP, ANP-stimulated luminescence; Potency, µM (series often up to 46.3 µM), most hits filed as inhibitors; 76,000 tested, 1.6% active; calls by dose curve; also: nearly all actives have a fitted effect of over 60% in size
Target sequence (P16066 whole entry, looked up): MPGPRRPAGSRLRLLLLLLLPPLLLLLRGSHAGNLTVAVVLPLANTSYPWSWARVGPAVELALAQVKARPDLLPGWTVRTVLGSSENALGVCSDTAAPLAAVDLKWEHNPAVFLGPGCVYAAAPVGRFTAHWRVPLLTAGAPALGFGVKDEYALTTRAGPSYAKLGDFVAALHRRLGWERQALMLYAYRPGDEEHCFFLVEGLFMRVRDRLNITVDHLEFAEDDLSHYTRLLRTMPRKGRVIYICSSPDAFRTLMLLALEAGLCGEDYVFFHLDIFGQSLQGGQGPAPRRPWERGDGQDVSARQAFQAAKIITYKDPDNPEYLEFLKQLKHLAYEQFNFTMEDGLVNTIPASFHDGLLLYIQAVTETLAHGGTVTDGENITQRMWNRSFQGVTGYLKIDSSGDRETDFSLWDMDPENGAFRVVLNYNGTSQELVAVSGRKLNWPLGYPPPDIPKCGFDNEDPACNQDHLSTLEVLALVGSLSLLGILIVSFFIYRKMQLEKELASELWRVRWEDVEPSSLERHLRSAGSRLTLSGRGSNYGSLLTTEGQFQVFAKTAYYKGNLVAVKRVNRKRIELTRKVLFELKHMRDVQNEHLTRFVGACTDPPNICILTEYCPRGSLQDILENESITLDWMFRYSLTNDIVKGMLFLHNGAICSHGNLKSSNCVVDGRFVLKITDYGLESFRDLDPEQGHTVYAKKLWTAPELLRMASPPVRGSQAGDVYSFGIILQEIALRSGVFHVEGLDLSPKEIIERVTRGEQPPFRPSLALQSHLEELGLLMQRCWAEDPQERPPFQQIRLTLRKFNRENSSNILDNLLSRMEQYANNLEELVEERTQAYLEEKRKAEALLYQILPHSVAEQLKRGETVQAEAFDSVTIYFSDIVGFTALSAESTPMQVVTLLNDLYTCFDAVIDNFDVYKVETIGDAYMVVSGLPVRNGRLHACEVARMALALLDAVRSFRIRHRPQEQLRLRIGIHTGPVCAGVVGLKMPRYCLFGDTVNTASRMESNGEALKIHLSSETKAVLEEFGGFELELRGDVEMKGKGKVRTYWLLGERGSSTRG
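Compound pre-incubated 30 min at room temperature on GloSensor-loaded HEK293 cells stably carrying hNpr1 and the pGS-40F cGMP biosensor. Stimulation uses hNppA at 0.1 nM final; luminescence is taken at baseline and 20 min post-agonist.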
Luciferase inh: blocks purified firefly luciferase enzyme activity. 76,000 tested, 2.5% active. P08659. purified P. pyralis luciferase, luminescence, biochemical. Potency, µM (series often up to 115 µM), actives largely listed as inhibitors; also: nearly all actives have a fitted effect of over 65% in size
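Luminescence read by CCD imager after adding enzyme (10nM final) to wells holding compound, titrated in qHTS. Substrates 10uM each D-luciferin and ATP; buffer 50mM Tris acetate pH 7.5, 10mM Mg acetate, Tween-20, BSA.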
HEK293 tox: kills HEK 293 cells; Potency, µM (titrated, usually from 115 µM), most hits filed as inhibitors; AID 1345083; 94,000 tested, 6.6% active; HEK 293 viability, ATP luminescence (CellTiter-Glo), 48-72 h; also: nearly all actives have a fitted effect of over 60% in size
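ATP-coupled CellTiter-Glo luminescence served as viability read-out, recorded 10 min after reagent addition at room temperature. HEK 293 cells, 250 cells/well, had been incubated with pintool-transferred compound for 48 or 72 hr at 37 degree Celsius.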
Numbers stand for hits; i = inactive; ? = inconclusive; nt = no result shown. Unless noted, calls follow the shape of the dose curve; as a rule, active = well fitted curve in the direction sought with a large enough effect; inconclusive = small, poorly fitted or top-dose-only effect, or another doubt; inactive = no such curve, though single readings can be large; an effect the other way counts as inactive or inconclusive.

SMILES | 3T3 cytotox | hNpr1 antagonist | Luciferase inh | HEK293 tox
COC(=O)[C@@H]1Cc2ncn(C)c2CN1S(=O)(=O)c1ccc2ccccc2c1 | 79.4µM | i | i | i
CC1(CNc2ccccc2)COc2ccc(C(=O)NCCOc3ccccc3)cc2N1 (centres undefined) | 32µM | ? | ? | 40µM
CCCCOC(=O)N1CCC(N2CCCC(C(=O)N3CCOCC3)C2)CC1 (centres undefined) | i | i | i | i
COCCOc1ccc2c(n1)CCN(C(=O)COc1ccccc1)C2 | i | i | i | i
Cc1ccc(C)c(NC(=O)N2C[C@@H](F)C[C@H]2C(=O)N2CCCCC2)c1 | ? | i | i | i
O=C(NCc1cccc(Cl)c1)C1CN(c2ccc(F)cc2)C(=O)N1 (centres undefined) | i | i | i | i
CCOCC(=O)N1CCC(N2C(=O)C3(CCCCC3)C2c2ccncc2)CC1 (centres undefined) | i | i | i | i
COc1cccc(-c2ccc(C(=O)NCCN[S+](=O)([O-])c3ccccc3)cc2)c1 | ? | nt | nt | 44.7µM
CCOC(=O)CC(=O)N1CCC2(CC1)[C@H](C(=O)OCC)[C@@H](O)C(=O)N2Cc1ccccc1 | ? | nt | nt | i
Cn1ncc(CN2CCc3nc(-c4ccc(F)cc4F)[nH]c3C2)c1C1CC1 | i | i | i | ?
COc1ccc(OC)c(CN2CCNc3cnc(-c4ccccc4)cc3C2)c1 | 89µM | i | i | 56µM
CN1CC(=O)N(C2CCCNCC2)Cc2c1ncnc2N1CCCC(CO)C1 (centres undefined) | i | nt | nt | i
O=C(Nc1ccccc1Cl)c1ccc2nnc(C3CCOCC3)n2c1 | i | nt | nt | i
COc1cccc(CN2CCCN(S(C)(=O)=O)C(c3ccccc3)CC(=O)NCC2)c1 (centres undefined) | i | i | i | i
Cc1ccccc1CN1CCc2c(n(Cc3ccccc3)n(-c3ccccc3)c2=O)C1 | 89µM | i | i | 89µM
O=C(CCC1CCCN(CCCn2cccn2)C1)Nc1ccc(C(F)(F)F)cc1 (centres undefined) | ? | i | i | ?
Cc1ccc2nc([C@H]3CCN(C(=O)c4ccccc4)C3)[nH]c2c1 | i | i | i | ?
COc1ccc(S(=O)(=O)N2CCOC[C@H](Oc3ccccc3)C2)cc1 | ? | i | i | 63µM
CN(C)Cc1ccc(-c2cc(-c3ccncc3)c3cncn3c2)cc1 | ? | i | ? | 89µM
CCn1ccc(C(=O)N2CCC3(CC2)CN(C2CCC2)CC3CO)n1 (centres undefined) | i | nt | nt | ?
CN1CCN([C@@H]2[C@H](O)[C@H](CO)O[C@@H]2CN(Cc2ccc(Cl)cc2)Cc2cccc(Cl)c2)CC1 | 28.2µM | ? | i | ?
Cc1ccc(F)cc1S(=O)(=O)N1CC(C(=O)NC2CCCCC2)C2(CCOCC2)C1 (centres undefined) | i | i | i | i
Cc1ccc(NC(=O)N2C[C@@H](F)C[C@H]2C(=O)N2CCc3ccccc3C2)cc1F | 35.5µM | i | i | 39.8µM
CCCOc1cc(C)c2c(c1C)C[C@H](C(C)C(=O)NCc1ccc(OC)cc1)CC2 (some centres undefined) | i | i | i | i
CC1(C)[C@H]2CC[C@@H](CNC(=O)c3ccccc3)[C@@H]1C2 | ? | i | i | ?
SMILES | 3T3 cytotox | hNpr1 antagonist | Luciferase inh | HEK293 tox
Cc1noc(-c2cn(C3CCN(C(=O)c4ccc5[nH]ccc5c4)CC3)nn2)n1 | i | i | i | i
Clc1cccc(CN2CC(CNc3cccnc3)C3(C2)CN(c2ccccc2)C3)c1 (centres undefined) | ? | i | i | ?
COCCNC(=O)c1cc(-c2ccccc2F)nc2c1cnn2C | ? | nt | nt | i
CN(Cc1cccc(C(F)(F)F)c1)C(=O)C1CCCC1 | i | i | i | i
COc1ccc(Cn2c(C3CCN(C(=O)Cc4ccc(Cl)cc4)CC3)n[nH]c2=O)cc1 | 35µM | i | i | ?
Cc1ccc(-c2noc([C@@H]3C[C@@H](O)CN3Cc3ccccc3O)n2)cc1F | 44.7µM | i | 50.1µM | ?
Cc1cnc(-c2cccnc2)n1C1CCCN(C(=O)c2cnccn2)C1 (centres undefined) | i | nt | nt | i
CN(Cc1ccccc1)C(=O)C[C@@H]1CCNC[C@@H]1Cc1cc(CC2CCCCC2)on1 | 44.7µM | ? | i | 28.2µM
Nc1ncccc1CN1CCc2c(n(Cc3ccccc3)n(-c3ccccc3)c2=O)C1 | i | i | i | ?
Cc1nn2c(c1-c1ccccc1OCc1ccccc1)N(C(=O)Cc1ccccc1)CCC2 | 44.7µM | ? | i | 79.4µM
Cc1nn(-c2ccccc2)c2c1C(C(C)C)N(C1CCN([S+](=O)([O-])c3c(C)noc3C)C1)C2=O (centres undefined) | i | nt | nt | ?
C[S+](=O)([O-])N1CCCC2(C1)C(=NC1CCCC1)NC(=O)N2c1cc(F)cc(F)c1 (centres undefined) | i | i | i | i
O=C(c1cc2cn(C3CC3)cc2s1)N1CCc2ccccc2C1 | ? | i | i | 89µM
Fc1ccccc1CCNc1cc(Cl)nc2ccnn12 | ? | i | ? | ?
COc1ccc(C(=O)N2CCc3nc(C4CC4)nc(-c4ccc(O)cc4)c3CC2)cc1 | i | nt | nt | i
CN(CCc1ccccn1)C(=O)CC1CCCN(c2cnn(CC3CC3)c(=O)c2)C1 (centres undefined) | i | i | i | i
CCCc1cc(N2CCC(N3CC(Oc4ccccc4F)C3)CC2)nc(C)n1 | ? | i | i | ?
COCC(=O)NC1CN(c2ccnc3ccnn23)C1 | i | nt | nt | i
O=C(c1ccc(Cl)cc1)N1CCN(c2cc(-c3ccc(F)cc3)[nH]n2)CC1 | 35µM | ? | i | ?
Cc1ccc(-c2nnc3ccc(NC4CCCCC4)nn23)nc1 | ? | i | i | 71µM
O=C(c1ccco1)N1CCC(n2cc(-c3nc(-c4ccccc4)no3)nn2)C1 (centres undefined) | ? | i | 35µM | ?
CSc1ccc(-c2cccc(CN3CCC(NC(=O)Nc4ccccc4)CC3)c2)cc1 | 14µM | nt | nt | ?
C#CCNC[C@@H]1C=C(C)[C@H](Cc2nnc(Cc3c[nH]c4ccccc34)o2)C[C@H]1C(C)C | ? | i | i | 50.1µM
Cc1nn(-c2ccccc2)c2c1C(C1CC1)N(C1CN(C(=O)c3ccc(C(F)(F)F)cc3)C1)C2=O (centres undefined) | i | nt | nt | ?
Cc1ccc(C(CC(=O)N2CCc3ccccc3C2)c2cn(C)c3ccccc23)cc1 (centres undefined) | ? | i | 35µM | ?
CC(C)Oc1cccc(-c2nc(C(=O)NCc3ccccc3)cs2)c1 | ? | ? | i | 32µM
Cn1nc(-c2cccc(F)c2)c(N2CCCC2)c1NC(=O)NCc1ccccc1 | ? | nt | nt | 50µM
COCc1ccc2c(c1)c(OC(C)(C)C(=O)NCCc1ccccn1)nn2Cc1ccccc1 | ? | i | i | ?
COc1ccc(-c2ccnc3nc(CCc4ccccc4)nn23)c(F)c1 | ? | i | i | ?
Cc1cccc(C(=O)NC2CCCN(Cc3ccc(-c4cc(C)cc(C)c4)cc3)C2)c1 (centres undefined) | ? | nt | nt | 40µM

Assay outcomes (PubChem BioAssay)
